# Data: paper PMC7862700, “An all-to-all approach to the identification of sequence-specific readers for epigenetic DNA modifications on cytosine”
# What was measured:
# Assay in all cases: DAPPL (digital affinity profiling via proximity ligation, sequencing); 10 mM Tris-HCl pH 7.5, 50 mM NaCl, 1 mM DTT, 4% glycerol, room temperature, 30 min; GST-TFs on glutathione beads, 16-mer random dsDNA library, 0.1% formaldehyde crosslink after washing; high values mean tight binding
# FEV = target: T1, FEV (Homo sapiens, UniProt Q99581 1-238); settings: protein: recombinant; tags: N-terminal GST; dsDNA, one strand shown
# T1 sequence: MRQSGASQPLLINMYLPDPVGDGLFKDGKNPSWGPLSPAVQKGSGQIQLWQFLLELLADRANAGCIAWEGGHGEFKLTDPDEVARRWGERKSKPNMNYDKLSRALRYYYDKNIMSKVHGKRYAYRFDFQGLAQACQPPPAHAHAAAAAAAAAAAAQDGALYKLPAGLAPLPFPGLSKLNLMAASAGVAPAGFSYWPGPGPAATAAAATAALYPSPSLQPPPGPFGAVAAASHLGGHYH
# Method in brief: (§1)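 Each value of binding signal is a hexamer's read frequency for a factor divided by the same hexamer's frequency in the tag-only sample. Barcoded, bead-captured GST fusions of human transcription factors made in yeast were pooled with that sample and incubated with 200 nmole of a random double-stranded 16-mer DNA library in Tris/NaCl/DTT/glycerol buffer at room temperature for 30 min. Washing, 0.1% formaldehyde crosslinking, proximity ligation, PCR and Illumina NextSeq500 sequencing followed.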
# ETV5 = ETV5 (Homo sapiens, UniProt P41161 1-510); settings: protein: recombinant; tags: N-terminal GST; dsDNA, one strand shown
# Chain of ETV5 (P41161 whole entry): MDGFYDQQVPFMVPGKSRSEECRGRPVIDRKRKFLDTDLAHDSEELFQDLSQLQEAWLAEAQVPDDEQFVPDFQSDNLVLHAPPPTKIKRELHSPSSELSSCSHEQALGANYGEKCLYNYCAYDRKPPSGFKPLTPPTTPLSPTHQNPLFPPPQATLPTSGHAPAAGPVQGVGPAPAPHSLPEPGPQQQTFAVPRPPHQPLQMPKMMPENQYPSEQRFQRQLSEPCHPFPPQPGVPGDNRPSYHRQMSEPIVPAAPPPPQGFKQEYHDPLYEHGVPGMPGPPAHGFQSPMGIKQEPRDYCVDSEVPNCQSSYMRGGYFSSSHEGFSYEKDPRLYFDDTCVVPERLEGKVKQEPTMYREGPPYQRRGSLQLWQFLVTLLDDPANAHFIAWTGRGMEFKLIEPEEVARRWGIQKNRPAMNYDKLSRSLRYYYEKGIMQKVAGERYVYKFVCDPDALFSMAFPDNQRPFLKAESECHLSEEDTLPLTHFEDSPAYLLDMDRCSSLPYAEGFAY
# Method in brief: as §1
# HSF1 = HSF1 (Homo sapiens, UniProt Q00613 1-529); settings: protein: recombinant; tags: N-terminal GST; chain copies: 3; dsDNA, one strand shown
# Chain of HSF1 (Q00613 whole entry): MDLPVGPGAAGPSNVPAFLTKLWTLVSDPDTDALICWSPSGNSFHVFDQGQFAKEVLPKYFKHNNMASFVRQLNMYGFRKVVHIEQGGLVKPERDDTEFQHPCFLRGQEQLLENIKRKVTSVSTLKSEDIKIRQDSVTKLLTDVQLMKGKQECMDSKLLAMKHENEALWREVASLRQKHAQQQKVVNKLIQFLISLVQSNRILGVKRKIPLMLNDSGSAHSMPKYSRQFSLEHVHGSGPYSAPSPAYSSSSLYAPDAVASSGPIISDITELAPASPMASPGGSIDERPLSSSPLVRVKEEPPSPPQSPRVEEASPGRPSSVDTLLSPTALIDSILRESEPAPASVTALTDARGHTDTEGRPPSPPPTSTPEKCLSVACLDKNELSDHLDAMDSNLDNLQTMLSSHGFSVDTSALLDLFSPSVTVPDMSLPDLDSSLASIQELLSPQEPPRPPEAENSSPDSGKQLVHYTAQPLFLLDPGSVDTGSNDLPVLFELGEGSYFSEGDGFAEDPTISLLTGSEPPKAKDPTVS
# Method in brief: as §1
# SPIC = target: T2, SPIC (Homo sapiens, UniProt Q8N5J4 1-248); settings: protein: recombinant; tags: N-terminal GST; dsDNA, one strand shown
# T2 sequence: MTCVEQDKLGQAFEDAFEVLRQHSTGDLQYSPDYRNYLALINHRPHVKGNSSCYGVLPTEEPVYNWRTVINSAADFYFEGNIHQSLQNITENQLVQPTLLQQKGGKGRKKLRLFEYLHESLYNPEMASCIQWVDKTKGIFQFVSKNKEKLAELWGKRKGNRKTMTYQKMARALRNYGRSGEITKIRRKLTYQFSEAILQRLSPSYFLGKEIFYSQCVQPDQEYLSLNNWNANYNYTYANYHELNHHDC
# Method in brief: as §1
# ELF4 = ELF4 (Homo sapiens, UniProt Q99607 1-663); settings: protein: recombinant; tags: N-terminal GST; dsDNA, one strand shown
# Chain of ELF4 (Q99607 whole entry): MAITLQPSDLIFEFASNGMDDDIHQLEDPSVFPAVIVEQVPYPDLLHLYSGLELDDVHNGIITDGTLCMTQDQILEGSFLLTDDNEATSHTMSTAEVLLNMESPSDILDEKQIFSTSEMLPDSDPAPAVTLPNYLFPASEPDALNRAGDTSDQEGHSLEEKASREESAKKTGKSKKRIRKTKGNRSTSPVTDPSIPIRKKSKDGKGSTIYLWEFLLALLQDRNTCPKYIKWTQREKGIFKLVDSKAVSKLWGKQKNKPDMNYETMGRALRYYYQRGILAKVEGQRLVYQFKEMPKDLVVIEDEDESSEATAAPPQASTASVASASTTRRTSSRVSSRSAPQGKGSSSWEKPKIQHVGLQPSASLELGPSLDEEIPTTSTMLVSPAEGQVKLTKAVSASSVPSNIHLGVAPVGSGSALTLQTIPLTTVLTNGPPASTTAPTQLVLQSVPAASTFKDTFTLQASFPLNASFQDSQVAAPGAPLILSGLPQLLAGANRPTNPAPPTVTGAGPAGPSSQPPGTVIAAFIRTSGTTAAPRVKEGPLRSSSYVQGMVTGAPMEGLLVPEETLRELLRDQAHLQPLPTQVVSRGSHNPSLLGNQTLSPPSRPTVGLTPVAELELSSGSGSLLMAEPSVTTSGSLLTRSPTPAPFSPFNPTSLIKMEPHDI
# Method in brief: as §1
# ELK4 = target: T3, ELK4 (Homo sapiens, UniProt P28324-2 1-405); settings: protein: recombinant; tags: N-terminal GST; dsDNA, one strand shown
# T3 sequence: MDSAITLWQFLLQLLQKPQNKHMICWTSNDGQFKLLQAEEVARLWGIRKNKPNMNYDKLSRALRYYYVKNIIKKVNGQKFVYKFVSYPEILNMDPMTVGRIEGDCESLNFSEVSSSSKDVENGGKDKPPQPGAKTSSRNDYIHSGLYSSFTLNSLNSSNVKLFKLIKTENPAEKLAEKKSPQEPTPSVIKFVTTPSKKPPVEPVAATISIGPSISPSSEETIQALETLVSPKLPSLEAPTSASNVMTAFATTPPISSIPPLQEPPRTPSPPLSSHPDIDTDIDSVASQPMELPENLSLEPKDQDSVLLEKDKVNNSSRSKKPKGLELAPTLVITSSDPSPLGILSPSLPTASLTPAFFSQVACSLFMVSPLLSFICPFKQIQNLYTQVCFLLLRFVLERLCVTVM
# Method in brief: as §1
# ETV2 = target: T4, ETV2 (Homo sapiens, UniProt O00321 1-342); settings: protein: recombinant; tags: N-terminal GST; dsDNA, one strand shown
# T4 sequence: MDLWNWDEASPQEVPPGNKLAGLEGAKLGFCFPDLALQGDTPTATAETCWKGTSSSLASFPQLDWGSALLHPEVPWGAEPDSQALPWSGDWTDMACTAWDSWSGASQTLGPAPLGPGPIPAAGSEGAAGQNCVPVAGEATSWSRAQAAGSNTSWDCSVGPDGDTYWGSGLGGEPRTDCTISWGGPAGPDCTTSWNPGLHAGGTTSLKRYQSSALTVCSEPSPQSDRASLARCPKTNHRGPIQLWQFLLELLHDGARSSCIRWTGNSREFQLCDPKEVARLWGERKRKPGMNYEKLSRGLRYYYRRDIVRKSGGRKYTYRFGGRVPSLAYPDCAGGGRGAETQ
# Method in brief: as §1
# ELF3 = target: T5, ELF3 (Homo sapiens, UniProt P78545 1-371); settings: protein: recombinant; tags: N-terminal GST; dsDNA, one strand shown
# T5 sequence: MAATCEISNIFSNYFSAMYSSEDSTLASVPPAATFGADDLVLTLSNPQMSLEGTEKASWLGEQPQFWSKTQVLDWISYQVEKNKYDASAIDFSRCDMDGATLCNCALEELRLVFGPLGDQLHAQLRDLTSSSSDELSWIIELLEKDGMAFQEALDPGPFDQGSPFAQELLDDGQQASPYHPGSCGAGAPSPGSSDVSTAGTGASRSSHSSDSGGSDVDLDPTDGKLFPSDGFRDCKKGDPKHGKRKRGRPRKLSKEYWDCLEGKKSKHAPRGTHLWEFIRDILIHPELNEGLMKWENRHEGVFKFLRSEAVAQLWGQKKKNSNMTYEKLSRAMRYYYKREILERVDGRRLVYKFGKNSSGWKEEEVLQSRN
# Method in brief: as §1
# CRX = CRX (Homo sapiens, UniProt O43186 1-299); settings: protein: recombinant; tags: N-terminal GST; dsDNA, one strand shown
# Chain of CRX (O43186 whole entry): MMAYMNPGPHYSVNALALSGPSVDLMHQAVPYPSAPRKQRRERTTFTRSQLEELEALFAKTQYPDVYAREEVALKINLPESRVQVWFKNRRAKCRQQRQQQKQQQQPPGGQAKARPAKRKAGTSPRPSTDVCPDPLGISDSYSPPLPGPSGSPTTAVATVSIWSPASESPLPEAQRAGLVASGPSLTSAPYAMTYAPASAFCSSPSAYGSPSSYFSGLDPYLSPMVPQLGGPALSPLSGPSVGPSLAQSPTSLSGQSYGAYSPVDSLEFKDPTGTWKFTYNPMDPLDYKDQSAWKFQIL
# Method in brief: as §1
# ETV1 = ETV1 (Homo sapiens, UniProt P50549 1-477); settings: protein: recombinant; tags: N-terminal GST; dsDNA, one strand shown
# Chain of ETV1 (P50549 whole entry): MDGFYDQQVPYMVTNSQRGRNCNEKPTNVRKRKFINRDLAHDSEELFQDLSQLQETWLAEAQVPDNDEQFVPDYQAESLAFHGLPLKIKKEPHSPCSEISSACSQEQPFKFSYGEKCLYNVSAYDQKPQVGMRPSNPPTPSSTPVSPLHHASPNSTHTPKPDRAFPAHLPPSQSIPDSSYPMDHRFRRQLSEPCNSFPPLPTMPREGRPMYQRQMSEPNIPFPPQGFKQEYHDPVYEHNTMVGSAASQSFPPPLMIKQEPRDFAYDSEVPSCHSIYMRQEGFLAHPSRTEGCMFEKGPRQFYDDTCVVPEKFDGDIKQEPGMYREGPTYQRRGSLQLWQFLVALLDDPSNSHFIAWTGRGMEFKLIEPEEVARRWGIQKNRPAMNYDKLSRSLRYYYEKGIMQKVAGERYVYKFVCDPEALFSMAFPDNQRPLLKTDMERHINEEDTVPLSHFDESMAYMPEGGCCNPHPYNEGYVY
# Method in brief: as §1
sequence,measurement,setting,value
GCTAAA,binding signal,FEV,"1.05 fold enrichment (6-mer frequency, TF over GST control)"
same,binding signal,ETV5,"1.15 fold enrichment (6-mer frequency, TF over GST control)"
same,binding signal,HSF1,"1.17 fold enrichment (6-mer frequency, TF over GST control)"
same,binding signal,SPIC,"1.09 fold enrichment (6-mer frequency, TF over GST control)"
same,binding signal,ELF4,"1.06 fold enrichment (6-mer frequency, TF over GST control)"
same,binding signal,ELK4,"1.11 fold enrichment (6-mer frequency, TF over GST control)"
same,binding signal,ETV2,"1.12 fold enrichment (6-mer frequency, TF over GST control)"
same,binding signal,ELF3,"1.07 fold enrichment (6-mer frequency, TF over GST control)"
same,binding signal,CRX,"1.4 fold enrichment (6-mer frequency, TF over GST control)"
same,binding signal,ETV1,"1.26 fold enrichment (6-mer frequency, TF over GST control)"
